Compounds with a hit are over-represented: about 9.9% of the library has one in this group of screens.
JMJD2E inh = qHTS Assay for Inhibitors of Human Jumonji Domain Containing 2E (JMJD2E) | Lysine-specific demethylase 4E (Homo sapiens), B2RXH2 | Potency, µM (top dose mostly 57.1 µM), hits mostly inhibitors | JMJD2E catalytic domain, FDH-coupled NADH fluorescence (FDH is formaldehyde dehydrogenase) | 1.6% of 230,000 active; further: nearly all actives have a fitted effect of over 50% in size
Target sequence (B2RXH2 1-337 limits assumed): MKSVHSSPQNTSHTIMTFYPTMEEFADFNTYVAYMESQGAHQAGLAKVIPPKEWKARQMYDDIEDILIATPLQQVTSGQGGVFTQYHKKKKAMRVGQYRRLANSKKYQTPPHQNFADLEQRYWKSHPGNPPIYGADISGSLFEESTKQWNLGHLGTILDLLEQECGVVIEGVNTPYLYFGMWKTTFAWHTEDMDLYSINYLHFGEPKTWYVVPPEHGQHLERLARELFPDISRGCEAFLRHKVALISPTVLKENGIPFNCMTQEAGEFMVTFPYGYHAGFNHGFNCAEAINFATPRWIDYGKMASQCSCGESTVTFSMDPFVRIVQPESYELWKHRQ
HPGD block = qHTS Assay for Inhibitors of HPGD (15-Hydroxyprostaglandin Dehydrogenase); Potency, µM, hits mostly inhibitors; 15-hydroxyprostaglandin dehydrogenase [NAD(+)] (Homo sapiens), P15428; 4.3% of 150,000 active; purified HPGD, NADH fluorescence kinetic, PGE2 substrate; AID 894, 2007
Target sequence (P15428 whole entry, looked up): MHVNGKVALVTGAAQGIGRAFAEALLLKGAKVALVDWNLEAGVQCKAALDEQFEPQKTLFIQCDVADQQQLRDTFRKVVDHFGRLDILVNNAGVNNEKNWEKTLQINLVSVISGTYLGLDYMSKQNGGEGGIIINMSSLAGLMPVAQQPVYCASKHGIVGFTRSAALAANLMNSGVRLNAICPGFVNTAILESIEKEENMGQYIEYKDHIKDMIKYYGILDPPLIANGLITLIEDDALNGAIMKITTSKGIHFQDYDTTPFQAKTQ
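NADH formation kinetics: reaction with 30 uM PGE2 and 1 mM NAD+ (final), 20 nM enzyme, Tris-HCl pH 8 with Tween 20, after 15 min compound preincubation at room temperature. Fluorescence change, last versus first of five reads.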
ALDH1A1 inh = qHTS Assay for Inhibitors of Aldehyde Dehydrogenase 1 (ALDH1A1); Purified ALDH1A1, NADH fluorescence, propionaldehyde substrate; Potency, µM (series often up to 75.3 µM), actives largely listed as inhibitors; 7.3% of 220,000 active; AID 1030, 2008
Tau FP inhib = qHTS for Inhibitors of Tau Fibril Formation, Fluorescence Polarization | 0.39% of 280,000 active | K18 P301L tau heparin fibrillization, Alexa594 FP, 6 h | Microtubule-associated protein tau (Homo sapiens), P10636 | AID 1468, 2008 | Potency, µM (titrated, usually from 57.7 µM), hits mostly inhibitors; active means well fitted curve in the direction sought with a large enough effect; inconclusive means small, poorly fitted or top-dose-only effect, or another doubt; inactive means no such curve, though single readings can be large; an effect the other way counts as inactive or inconclusive; further: nearly all actives have a fitted effect of over 55% in size
Target sequence (P10636 561-689 P618L limits assumed): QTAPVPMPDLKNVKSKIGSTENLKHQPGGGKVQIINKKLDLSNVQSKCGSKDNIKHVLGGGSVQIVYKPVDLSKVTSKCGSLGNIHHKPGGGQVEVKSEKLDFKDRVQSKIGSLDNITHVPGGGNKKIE
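Steps: dispense K18 P301L tau (15 uM plus 0.24 uM Alexa 594 tracer, final) in pH 7 sodium acetate; add compound; add heparin (20 uM final); incubate 6 hr, 37 C; add ThT (30 uM final); after 1 hr ambient, read FP.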
Tau ThT inhib = qHTS for Inhibitors of Tau Fibril Formation, Thioflavin T Binding. recombinant tau K18 P301L, heparin-induced fibrillization, ThT fluorescence. Potency, µM (series often up to 57.4 µM), most hits filed as inhibitors. 2.1% of 270,000 active; active means well fitted curve in the direction sought with a large enough effect; inconclusive means small, poorly fitted or top-dose-only effect, or another doubt; inactive means no such curve, though single readings can be large; an effect the other way counts as inactive or inconclusive; further: nearly all actives have a fitted effect of over 55% in size
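Heparin-induced (20 uM) aggregation of recombinant human K18 P301L tau, 15 uM unlabeled with 0.24 uM labeled, pH 7 acetate buffer, 6 hr at 37 C with compound. Fibrils quantified by 30 uM ThT fluorescence after 1 hr ambient incubation.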
Tau fluor cs = Counterscreen qHTS for Inhibitors of Tau Fibril Formation, Fluorescence Polarization; tau K18 P301L (four-repeat tau fragment) Alexa594 fluorescence, heparin fibrillization; Potency, µM (titrated, usually from 57.7 µM); 0.93% of 280,000 active; AID 1463, 2008; active means well fitted curve in the direction sought with a large enough effect; inconclusive means small, poorly fitted or top-dose-only effect, or another doubt; inactive means no such curve, though single readings can be large; an effect the other way counts as inactive or inconclusive; further: nearly all actives have a fitted effect of over 55% in size
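Human K18 P301L tau (15 uM unlabeled plus 0.24 uM Alexa 594-labeled, final) in 100 mM sodium acetate pH 7 was mixed with compound and 20 uM heparin and incubated 6 hr at 37 C.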
Large screens that a line does not name were inactive; ! = not confirmed by another sample; [ ] = dose if it differs, or a comment. Unless noted, the call rests on the fitted dose curve; in most records, active means well fitted inhibition curve with a large enough effect (not every such curve was filed as active); inconclusive means small, poorly fitted or top-dose-only effect, or another doubt; inactive means no such curve, though single readings can be large or run the other way.

CCOC(=O)c1ccc(CN(Cc2ccc(F)cc2)S(=O)(=O)c2cc(C(=O)Nc3cccc(C(F)(F)F)c3)ccc2F)cc1	Tau FP inhib 14µM (no result: JMJD2E inh, HPGD block, ALDH1A1 inh)
COc1ccc(C(=O)COC(=O)CN2C(=O)C3C4C=CC(C5CC45)C3C2=O)cc1 (stereo not given)	ALDH1A1 inh 13µM
N/C(=N\OC(=O)c1ccccc1Cl)c1ccccc1	HPGD block 11.2µM
O=C(Cc1ccccc1)N1CCC(c2ccccc2)C1 (stereo not given)	ALDH1A1 inh 25µM (no result: HPGD block)
O=C(CCc1ccccc1)NNC(=S)NC(=O)c1ccc(Cl)cc1	ALDH1A1 inh 11µM
COc1ccc(C(=O)C2C(c3ccc(-c4ccccc4[N+](=O)[O-])o3)NC(=O)NC2(O)C(F)(F)F)cc1 (stereo not given)	ALDH1A1 inh 13µM, Tau ThT inhib inconclusive
Cc1ccc(-n2nc3c(=O)n(C(C)C(=O)NCc4ccc(OC(C)C)cc4)nc(C)c3c2C)cc1 (stereo not given)	Tau ThT inhib inconclusive (no result: JMJD2E inh, HPGD block, ALDH1A1 inh)
CC1CCN(c2c(NCc3ccc(C(=O)N(C)C4CCCCC4)cc3)c(=O)c2=O)CC1	none (no result: HPGD block, ALDH1A1 inh)
Cc1cc(C)nc(SCc2ccc(C(=O)N/N=C3\CCCC(=O)C3)cc2)n1	JMJD2E inh inconclusive, ALDH1A1 inh 8.9µM (no result: HPGD block)
O=C(NCC1CCCO1)c1ccc2c(=O)n(CC3CCCO3)c(=S)[nH]c2c1 (stereo not given)	ALDH1A1 inh 11.2µM
COc1ccc(CCNC(=O)Cn2c(=O)n(-c3cc(F)ccc3F)c(=O)c3sccc32)cc1OC	ALDH1A1 inh 1µM (no result: HPGD block)
O=C(CSc1nnc(SCc2cccc3ccccc23)s1)c1ccc2c(c1)OCO2	HPGD block inconclusive, ALDH1A1 inh 0.4µM
CC(=O)c1cc2c(cc1NC(=O)CCn1cccc1)OCO2	JMJD2E inh inconclusive, ALDH1A1 inh 32µM
COc1ccc(/C=C/C=C2\NC(=S)NC2=O)cc1	ALDH1A1 inh inconclusive, Tau ThT inhib 2µM (no result: HPGD block)
Cc1ccc(C(=O)OCCn2cc(C#N)c(=O)[nH]c2=O)cc1	none (no result: HPGD block)
COc1cc(C(C)=O)ccc1Oc1ncnc2c1cnn2-c1ccc(F)cc1	HPGD block 16µM
CCCCOc1cccc(C(=O)NC(=S)Nc2ccc(Cl)c(C(=O)O)c2)c1	ALDH1A1 inh inconclusive (no result: HPGD block)
O=c1oc2ccccc2c(O)c1/C=C1\C=Nc2ccccc21	HPGD block 2.2µM, ALDH1A1 inh 13µM, Tau ThT inhib inconclusive
COc1ccc(C)cc1N(CC(=O)N1CCc2ccccc2C1)S(C)(=O)=O	none (no result: HPGD block)
CCN(CC)S(=O)(=O)c1cc(NC(=O)COC(=O)CCC(=O)c2cccs2)ccc1C	none (no result: HPGD block)
N#C/C(Cn1c[n+](NC(=O)Nc2ccccc2)cn1)=N/O	ALDH1A1 inh 32µM
COC(=O)N/N=C/c1ccc(-c2cc(Cl)cc(Cl)c2)o1	Tau ThT inhib inconclusive
O=C(/C=C/c1ccccc1)Nc1cccc(C(=O)O)c1	none (no result: HPGD block)
COc1ccc(NC(=S)NNC(=O)CNc2ccc(Cl)cc2)cc1	JMJD2E inh inconclusive, ALDH1A1 inh 10µM, Tau FP inhib inconclusive (no result: HPGD block)
O=C(Cn1cncn1)c1ccc(F)cc1F	none
Cc1cccc(C(=O)Nc2cccc(C(=O)N3CCOCC3)c2)c1	none
O=C(O)CCCC(=O)Nc1ccc(C(=O)N2CCCCC2)c(Cl)c1	HPGD block 0.45µM
Cc1ccc(C)n1-c1sccc1C(=O)O	Tau FP inhib inconclusive, Tau ThT inhib 31.6µM
CCOc1cc(/C=N/NC(=O)CNc2cccc(C)c2)ccc1OC(=O)c1ccccc1	Tau ThT inhib inconclusive, Tau fluor cs 14µM[quencher]
CCOC(=O)C1CCCCN1S(=O)(=O)c1csc(C(N)=O)c1 (stereo not given)	none (no result: JMJD2E inh, HPGD block, ALDH1A1 inh)
CCOc1ccsc1C(=O)O	none (no result: HPGD block, ALDH1A1 inh)
CCc1ccc(NC(=O)C2CCC(CNS(=O)(=O)c3cccs3)CC2)cc1 (stereo not given)	none (no result: JMJD2E inh, HPGD block, ALDH1A1 inh)
Nc1cc(S(N)(=O)=O)ccc1SSc1ccc(S(N)(=O)=O)cc1N	HPGD block 5.01µM, ALDH1A1 inh 2µM (no result: JMJD2E inh, Tau FP inhib, Tau ThT inhib, Tau fluor cs)
C[C@@H](c1ccccc1)N1C(=O)[C@@H]2[C@H]3C(=CC[C@H]2C1=O)C(=O)[C@H]1O[C@H]1[C@H]3O	Tau FP inhib inconclusive, Tau ThT inhib inconclusive (no result: JMJD2E inh, HPGD block)
O=C1NCCCC2c3c(cc(Br)c(O)c3Br)OC12N1CCOCC1 (stereo not given)	JMJD2E inh inconclusive, HPGD block 32µM, ALDH1A1 inh 3.2µM, Tau FP inhib inconclusive, Tau ThT inhib inconclusive
CCNC(=O)C(=O)N/N=C/c1cc([N+](=O)[O-])ccc1O	JMJD2E inh 25.1µM, Tau ThT inhib inconclusive (no result: HPGD block)
CCN(CC)c1ccc(/C=N/O)cc1	JMJD2E inh inconclusive, ALDH1A1 inh inconclusive (no result: HPGD block)
CCCc1cc(-c2[nH]ncc2-c2ccc(C(=O)OCC)o2)c(O)cc1O	JMJD2E inh inconclusive, HPGD block inconclusive, ALDH1A1 inh inconclusive, Tau FP inhib inconclusive, Tau fluor cs 14.1µM[quencher]
CCCCC1=CC2=CC(=O)C(C)(OC(=O)CC)C(=O)C2=CN1c1ccccc1 (stereo not given)	JMJD2E inh 25.1µM!, Tau ThT inhib inconclusive
COc1ccc(N2CC(C(=O)N/N=C/c3ccccc3)CC2=O)cc1 (stereo not given)	none (no result: HPGD block)
c1csc(-c2nn3c(Cn4cnc5ccccc54)nnc3s2)c1	HPGD block inconclusive, ALDH1A1 inh inconclusive
O=C(Nc1ccccc1)C1=C(O)CC(c2ccc(Cl)cc2)N2CCN=C12 (stereo not given)	ALDH1A1 inh 14µM
COc1ccccc1C(=O)O/N=C(\N)c1ccccc1Cl	HPGD block 28.2µM
C=CCn1c(O)c(C2=c3ccccc3=NC2=O)sc1=Nc1ccc(O)cc1	Tau FP inhib inconclusive, Tau ThT inhib 12.6µM, Tau fluor cs 12.6µM[quencher] (no result: HPGD block, ALDH1A1 inh)
O=C(c1cc(-c2ccc(Cl)cc2)on1)N1CCOCC1	none
Cc1ccc(S(=O)(=O)C2(C(=O)N3CCN(C4CCCCC4)CC3)CC2)cc1	none
CC(C)C[C@H](NC(=O)NC1CCCc2ccccc21)C(=O)O (stereo not given in full)	none (no result: HPGD block)
Cn1cccc1CC(=O)NNC(=S)Nc1ccccc1Cl	HPGD block 11µM, ALDH1A1 inh inconclusive
